# Source: PubChem BioAssay
# This is a sample that favours compounds with a hit; in the whole collection about 11% have one here.
# G9a block = blocks human histone lysine methyltransferase G9a; Q96KQ7; G9a H3K9 monomethylation, AlphaScreen, 2 h; Potency, µM (highest dose often 102 µM), for inactives: at the highest dose activity, negative = inhibition, actives largely listed as inhibitors; 350,000 compounds, 8.8% hits; AID 504332; also: potency is read from the fitted curve at half-maximal effect; % is scaled to controls: 0 for no effect and ±100 for the full control effect; nearly all actives have a fitted effect of over 75% in size
#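 G9a (20 nM) preincubated 15 min RT with compounds, then 500 nM biotinylated H3K9 peptide and 20 uM SAM added; 2 h RT reaction. Monomethyl-H3K9 product detected by AlphaScreen with anti-H3K9me1 antibody, streptavidin donor and anti-rabbit IgG acceptor beads.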
# JMJD2A Tudor = blocks the human JMJD2A Tudor domain | O75164 | AlphaScreen JMJD2A-Tudor / H3K4me3 peptide binding | 390,000 compounds, 4.4% hits | AID 504339 | Potency, µM (series often up to 114 µM), without a hit: top-dose activity change, negative = inhibition, hits mostly inhibitors; also: potency is read from the fitted curve at half-maximal effect; % is scaled to controls: 0 for no effect and ±100 for the full control effect; nearly all actives have a fitted effect of over 50% in size
# VDR inhibitor = inhibitors of human vitamin D receptor | 400,000 compounds, 0.93% hits | AID 504847 | Potency, µM, for inactives: max response, negative = inhibition, usual class: inhibitors | VDR-SRC2-3 peptide fluorescence polarization, 2 h; also: potency is read from the fitted curve at half-maximal effect; % is scaled to controls: 0 for no effect and ±100 for the full control effect
# Target sequence (P11473 whole entry, looked up): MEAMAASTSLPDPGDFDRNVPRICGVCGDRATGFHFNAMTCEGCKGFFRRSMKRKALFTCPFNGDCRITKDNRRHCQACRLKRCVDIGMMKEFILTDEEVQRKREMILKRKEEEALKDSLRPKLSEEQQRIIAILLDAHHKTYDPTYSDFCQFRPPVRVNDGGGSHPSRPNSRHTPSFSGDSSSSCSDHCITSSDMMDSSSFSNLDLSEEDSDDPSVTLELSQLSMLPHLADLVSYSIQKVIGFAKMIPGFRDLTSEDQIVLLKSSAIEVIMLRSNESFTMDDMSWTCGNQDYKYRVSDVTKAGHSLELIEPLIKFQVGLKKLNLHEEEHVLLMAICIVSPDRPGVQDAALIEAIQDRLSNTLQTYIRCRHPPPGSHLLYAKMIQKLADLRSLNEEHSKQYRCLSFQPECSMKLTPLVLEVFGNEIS
#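 Compounds are added to VDR with labelled SRC2-3 coactivator peptide and held 2 h at room temperature. Inhibition of the VDR–peptide interaction is then read as a change in fluorescence polarization.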
# PLK1 PBD block = blocks phosphopeptide binding to human PLK1 polo-box domain; P53350; Plk1 PBD binding of FITC phosphopeptide, fluorescence polarization; Potency, µM, without a hit: max response, negative = inhibition, actives largely listed as inhibitors; 360,000 compounds, 2.8% hits; also: potency is read from the fitted curve at half-maximal effect; series mostly up to about 57 µM; % is scaled to controls: 0 for no effect and ±100 for the full control effect; nearly all actives have a fitted effect of over 65% in size
# BAZ2B block = inhibitors of human BAZ2B bromodomain; Potency, µM (highest dose often 114 µM), for inactives: at the highest dose activity change, negative = inhibition, actives largely listed as inhibitors; Q9UIF8; AlphaScreen BAZ2B-H3K14Ac peptide displacement; 360,000 compounds, 4.4% hits; AID 504333; also: potency is read from the fitted curve at half-maximal effect; % is scaled to controls: 0 for no effect and ±100 for the full control effect; nearly all actives have a fitted effect of over 60% in size
#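 Compounds, titrated to a top concentration of 110 uM, were incubated 30 min at room temperature with preformed BAZ2B/acetyl-K14 H3 peptide complex (50 nM each). Proximity signal was measured by AlphaScreen after 20 min with beads.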
# HP1b binding inh = inhibitors of HP1-beta chromodomain binding to methylated histone tails. P83916. AlphaScreen HP1-beta / biotin-H3K9me3 peptide binding. Potency, µM (titrated, usually from 114 µM), without a hit: at the top dose activity change, negative = inhibition, most hits filed as inhibitors. 390,000 compounds, 0.56% hits. AID 540317; also: potency is read from the fitted curve at half-maximal effect; nearly all actives have a fitted effect of over 70% in size
# Target sequence (P83916 whole entry, looked up): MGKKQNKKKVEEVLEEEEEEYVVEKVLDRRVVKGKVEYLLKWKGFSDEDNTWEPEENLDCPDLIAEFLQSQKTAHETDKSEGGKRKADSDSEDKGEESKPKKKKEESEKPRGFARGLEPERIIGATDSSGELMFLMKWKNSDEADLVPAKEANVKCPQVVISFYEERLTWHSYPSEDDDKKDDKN
#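 Compound inhibition of the preformed complex between 50 nM HP1-beta and 50 nM biotinylated H3K9me3 peptide was read by AlphaScreen. Buffer was PBS pH 7.4 with 0.01% Tween-20. Incubations ran 30 min at room temperature, with 10 ug/mL donor/acceptor beads.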
# 12-hLO 8HQ R1 = 12-hLO (human) inhibition, 8HQ series round 1. shares compounds with BAZ2B block. purified 12-hLO, cuvette UV 234 nm product formation. Potency, µM, most hits filed as inhibitors. 35 compounds, 60% hits;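 active = compounds that slowed 12-hLO product formation enough to yield a measured IC50 potency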
# JMJD2E inh = blocks human JMJD2E demethylase activity; shares compounds with BAZ2B block; JMJD2E demethylase, FDH-coupled NADH fluorescence (FDH is formaldehyde dehydrogenase); Potency, µM (top dose mostly 57 µM), inactives show top-dose activity, negative = inhibition, hits mostly inhibitors; 130 compounds, 89% hits; AID 493212
# ME-1 growth = ME-1 cell growth inhibition; shares compounds with BAZ2B block; ME-1 cell proliferation, ATP luminescence, 48 h; Potency, µM (highest dose often 56.1 µM), inactives show at the top dose activity change, negative = inhibition, actives largely listed as inhibitors; 140 compounds, 20% hits; AID 504370
# Numbers without * were called inactive; i = inactive; ? = inconclusive; . = no result given; ! = repeats disagree; [ ] = another dose, or the depositor's remark. Unless noted, calls follow the shape of the dose curve; as a rule, active = well fitted curve in the direction sought with a large enough effect; inconclusive = small, poorly fitted or top-dose-only effect, or another doubt; inactive = no such curve, though single readings can be large; an effect the other way counts as inactive or inconclusive.
SMILES,G9a block,JMJD2A Tudor,VDR inhibitor,PLK1 PBD block,BAZ2B block,HP1b binding inh,ME-1 growth,others
Cc1c(-c2nnc(SCC(=O)Nc3ccc(Cl)cc3)o2)nnn1-c1ccc(F)cc1,16.2%[59 µM],-22.0%,5.9%,.,-4.8%,18.5%[57 µM],.,
c1ccc(-c2n[nH]c(-c3ccccn3)n2)nc1,?,1µM*,-2.4%,-3.5%,0.708µM*,29.4%,?,
CC(c1ccccn1)N(CCN(C)C)C(=S)Nc1cccc(F)c1 (stereo not drawn),-9.7%[12.7 µM],-8.6%,-3.1%,-9.8%,?,13.8%,-4.1%[25.6 µM],
c1ccc(-c2ccccn2)nc1,14.1µM*!,?,9.1%,-5.3%,79.4µM*,68.2%,-12.7%,
O=C1OCC2OC(O)C(O)C(O)C2OC(=O)c2cc(O)c(O)c(O)c2-c2c(O)c(O)c3oc(=O)c4c(c(O)c(O)c5oc(=O)c2c3c54)-c2c1cc(O)c(O)c2O (stereo not drawn),?,.,.,.,0.708µM*,.,?,
Cc1ccc(OCCC(=O)OCC(=O)NC(=O)NC2CCCCC2)cc1,7.8%,-6.2%,4.6%,-12.6%,11.6%,26.8%,.,
CCCCCCCCCCCCCCCCCCOC[C@H](COP(=O)([O-])OCC[N+](C)(C)C)OC,4.9%[12.7 µM],.,10.4%,.,.,.,15.5%,
O=C(COC(=O)c1ccc2ncsc2c1)Nc1ccccc1Cl,.,-6.0%,-10.3%,2.8%,.,40.1%,.,
CC(Cc1c[nH]c2ccccc12)C(=O)O (stereo not drawn),10µM*,25.1µM*,8.9%,-10.2%,44.7µM*,?,-10.4%[25.6 µM],
Nc1cccc(N)c1,.,.,.,.,.,.,-1.8%,
CCC(=O)NC(c1ccco1)c1cc(Cl)c2cccnc2c1OC (stereo not drawn),-23.1%[12.7 µM],-12.8%,-12.2%,.,-2.4%,27.2%,.,12-hLO 8HQ R1=i;JMJD2E inh=32.4µM*
NC(=O)N(CCC(=O)O)c1ccccc1,?,8.9%[57.1 µM],0.3%,-6.8%,50.1µM*,15.5%,-11.6%[25.6 µM],
O=[N+]([O-])c1c(C(Cl)Cl)nn(-c2ccccc2)c1N1CCCC1,?,25.1µM*,9.9%,-5.7%,12.6µM*,?,-8.7%[25.6 µM],
CC(=O)NC(c1ccco1)c1cc(Cl)c2ccc(N(C)C)nc2c1O (stereo not drawn),?,.,.,.,50.1µM*,.,.,12-hLO 8HQ R1=i;JMJD2E inh=20.4µM*
CC(C)=CCc1c(O)cc2c(=O)c3ccc(O)cc3oc2c1O,.,?,-9.8%,1.5%,.,0.3%,.,
Cc1nc2ccc(NC(=S)N3CCOCC3)cc2nc1C,44.7µM*,-15.6%,-4.3%,-11.5%,-30.3%,40.9%,-13.6%,
C=C1c2cccc(O)c2C(O)=C2C(=O)[C@]3(O)C(O)=C(C(N)=O)C(=O)[C@@H](N(C)C)[C@@H]3[C@@H](O)[C@H]12,-160.4%[59 µM],7.08µM*,-6.5%,?,3.55µM*,-8.4%,-24.0%,
c1cnc2c(c1)ccc1cccnc12,12.6µM*,7.94µM*,-0.6%,-26.7%,1.58µM*,30.9%,8.91µM*,
O=C(c1ccc([N+](=O)[O-])cc1)N(Cc1ccco1)c1ccccn1,-33.7%[59 µM],-10.3%,7.7%,.,-28.6%,32.6%,.,
Cc1cc(C(F)F)n2nc(C(=O)Nc3ccc(F)c(Cl)c3)nc2n1,-40.6%[59 µM],-6.2%,-4.6%,.,0.6%,-6.2%,.,
COc1ccc2c(c1)c1nnc(SCCN3CCOCC3)nc1n2C,.,-14.3%,-0.2%,.,.,16.3%,.,
CN(C)S(=O)(=O)c1ccc(Cl)c(NC(=O)CN2C(=O)NC3(CCc4ccccc43)C2=O)c1 (stereo not drawn),-12.7%[2.33 µM],-13.2%,-0.8%,-6.0%,-4.7%,32.0%,.,
COc1ccc2c(Cl)c(C(=O)N/N=C3\CCCC(=O)C3)sc2c1,-42.1%,-35.6%,7.2%,29.7%,-17.2%,-16.6%,.,
Oc1cccc(O)c1O,3.55µM*,.,79.4µM*,.,.,.,0.7%,
CC1(C)N([O-])C2=C(CCCC2)[N+]1=O,?,-20.3%,-6.1%,-8.9%,?,-1.1%,-14.6%[25.6 µM],
SMILES,G9a block,JMJD2A Tudor,VDR inhibitor,PLK1 PBD block,BAZ2B block,HP1b binding inh,ME-1 growth,others
CCC(=O)N1CCc2cc(CNC(=O)c3cccc(N(C)C)c3)ccc21,-10.8%[59 µM],-33.3%,12.7%,.,?,-23.4%,.,
CCS(=O)(=O)c1ccc2oc(Nc3cc(C)cc(C)c3)nc2c1,88.8%[59 µM],-19.7%,0.0%,-5.3%,-29.8%[57.1 µM],12.1%,.,
O=C(COC(=O)c1ccc(S(=O)(=O)N2CCCC2)cc1)NCc1cccs1,?,-13.9%,14.6%,-14.3%,-19.5%,-3.3%,.,
CC(C)=CC[C@@H](O)C1=CC(=O)c2c(O)ccc(O)c2C1=O,6.31µM*,.,1.78µM*,.,.,.,1.12µM*,
COc1ccccc1C(=O)NCC(=O)N1CC=C(c2ccccc2)CC1,-0.6%[59 µM],-3.8%,-3.3%,-0.9%,8.3%,16.8%,.,
Cc1cc(C)nc(Nc2n[nH]c(COc3ccc4ccccc4c3)n2)n1,.,-5.1%,-3.8%,-9.5%,2.9%,7.7%,.,
CC(=O)NC(c1ccco1)c1cc(Cl)c2cccnc2c1O (stereo not drawn),14.1%[12.7 µM],.,.,.,31.6µM*,.,.,12-hLO 8HQ R1=3µM*;JMJD2E inh=32.4µM*
Cc1ccc(C)c(NC(=S)N(CCN(C)C)C(C)c2ccccn2)c1 (stereo not drawn),-4.4%,-6.3%,-1.7%,3.2%,.,33.3%,-3.7%[25.6 µM],
O=C(O)C[C@@H]1C(=O)O[C@@H]2C(COC(=O)c3cc(O)c(O)c(O)c3)O[C@@H](OC(=O)c3cc(O)c(O)c(O)c3)[C@@H](OC(=O)c3cc(O)c(O)c4c3[C@H]1[C@H](O)C(=O)O4)[C@H]2OC(=O)c1cc(O)c(O)c(O)c1 (stereo partly drawn),?,.,.,.,0.708µM*,.,?,
Cc1sc2ncn(CC(=O)N3CCCC(C)C3)c(=O)c2c1S(=O)(=O)N1CCCCC1 (stereo not drawn),-3.9%,-17.1%,3.2%,-13.1%,5.3%,-14.7%,.,
COc1ccccc1CNc1cc(-c2ccccc2OC)ncn1,-7.2%[0.501 µM],.,-0.8%,.,.,.,.,
CCC(=O)NC(c1cc(Cl)c2cccnc2c1O)c1cccn1C (stereo not drawn),.,?,.,.,.,.,.,12-hLO 8HQ R1=3.8µM*;JMJD2E inh=15.6%
N#CC(C#N)=Cc1ccc(OC(=O)c2ccccn2)cc1,2.51µM*,7.94µM*,?,-24.2%,8.91µM*,32.9%,?,
CCOC(=O)C1C(=O)CC(C)(O)C(C(=O)OCC)C1c1ccc(F)cc1 (stereo not drawn),18.3%[59 µM],-13.5%,-3.5%,1.4%,4.2%,33.1%,.,
S=C(NCc1ccc(Cl)cc1)Nc1ccc(Cl)cc1Cl,23.7%[59 µM],-2.4%,-18.7%,-9.8%,-2.2%,14.3%,.,
